In all, about 96,000 compounds went through this assay and about 20,000 (21%) were called active.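 The calls were made as follows: active = CYP2C19 inhibition above a set limit at 5 µM in the primary screen (cut at about 50% in these data); inactive = the rest.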 Not all results are given here.

Chain of Cytochrome P450 2C19 (Homo sapiens) (P33261 whole entry, looked up): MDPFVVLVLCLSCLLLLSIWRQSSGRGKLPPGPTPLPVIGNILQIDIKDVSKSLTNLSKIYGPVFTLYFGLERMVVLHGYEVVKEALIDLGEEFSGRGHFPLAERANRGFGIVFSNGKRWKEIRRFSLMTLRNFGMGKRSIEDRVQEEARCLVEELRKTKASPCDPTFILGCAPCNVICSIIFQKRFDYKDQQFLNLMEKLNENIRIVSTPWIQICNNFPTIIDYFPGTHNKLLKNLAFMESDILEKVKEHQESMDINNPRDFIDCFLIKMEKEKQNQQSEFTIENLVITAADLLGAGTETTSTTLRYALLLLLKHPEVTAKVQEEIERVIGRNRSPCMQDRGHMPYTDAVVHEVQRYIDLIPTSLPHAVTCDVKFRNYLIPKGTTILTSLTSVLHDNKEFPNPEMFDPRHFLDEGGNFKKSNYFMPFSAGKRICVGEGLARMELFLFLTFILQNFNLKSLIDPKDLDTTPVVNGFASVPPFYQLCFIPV

The experiment concerns the target Cytochrome P450 2C19 (Homo sapiens) (UniProt P33261). Description: blockers of cytochrome P450 2C19 activity – biochemical, luminescence, ADME assay, primary screen (AID 778).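 Also: plate controls were negative control wells for no effect and 2.5 mM tranylcypromine positive control for full effect.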 The conditions noted are these: CYP2C19 Supersomes, luciferin-H EGE luminescence, 30 min; at 5 µM; active compounds read high.
As to `Cc1cc(OCc2cc(C(=O)O)oc2C)c2c3c(c(=O)oc2c1)CCCC3`, the inhibition is -33% (inactive).
The result for `CCOC(=O)C1=C(C)OC(N)=C(C(=O)OC)C12C(=O)Nc1ccc(Br)cc12` (stereo not given) reads 62.4% (active); that for `CC(=O)N(C1=NCCCS1)c1ccccc1F`, 7.3% (inactive).
Take `COc1ccc(CCn2c(O)c(C=NC3CC3)c(=O)[nH]c2=O)cc1OC`: the inhibition was 94.9% (active).
The figure for `CC(C)c1ccc(O)c(CN2CCN(c3ccccc3)CC2)c1` is 19.8% (inactive).
The result for `CCOC(=O)CC1=C(C(=O)OCC)C2(C(=O)N1)C(C(=O)OC)=C(N)Oc1ccccc12` (stereo not given) reads 4.8% (inactive).
The figure for `CN1C2C=C(N(C(=O)c3ccc(Cl)cc3)c3ccccc3)CC1CC2` (stereo not given) is 19.9% (inactive); for `COc1ccc(CN2CCN(c3ccccc3F)CC2)c(OC)c1` it is 86.7% (active); for `CCOC(=O)c1c(C)c(C(=O)N2CCC3(CC2)OCCO3)c(C)n1CC` it is 49.7% (inactive).
Regarding `CCOC(=O)c1c(N)n(CCN2CCOCC2)c2nc3ccccc3nc12`, the inhibition is 13.3% (inactive).
The result for `CN1CCC(N(C)Cc2cccnc2)CC1` reads -0.7% (inactive); that for `CC(=O)Nc1ccccc1C(=O)OCC(=O)c1cccc2ccccc12`, 51.1% (active).
In the case of `COc1ccccc1N=C1SCCCN1C`, the inhibition is -31.2% (inactive).
The figure for `O=C(O)C1CSC(c2cccnc2)N1` (stereo not given) is -10.8% (inactive).
The figure for `Cc1ccc(C)c(NC2=NCCCS2)c1` is 7.4% (inactive); for `Fc1cccc(F)c1CN1CCN(Cc2c(F)cccc2F)CC1` it is 94.4% (active).
The result for `CCC(=NCCc1ccccc1)c1c(O)n(C2CCCCC2)c(=O)[nH]c1=O` reads 11.8% (inactive); that for `CCC(=O)CC(c1ccc([N+](=O)[O-])cc1)c1c(O)c2ccccc2oc1=O` (stereo not given), 1.3% (inactive).
`O=C(CCN1CCCCC1)NCC(=O)Nc1ccc(Br)cc1C(=O)c1ccccc1`: the inhibition was -17.3% (inactive).
Take `O=C1NC(=O)C(C/C=C/c2ccccc2)C(=O)N1`: the inhibition was 5% (inactive).
With `CC1(C)C(c2ccccc2)=NC(c2cccnc2)=[N+]1[O-]`, the inhibition was 16.4% (inactive).
The figure for `c1ccc2sc(C3CCCNC3)nc2c1` (stereo not given) is -18.4% (inactive); for `Cc1nc2ccccn2c1P(=S)(N1CCCCC1)N1CCCCC1` it is 17.2% (inactive).
As for `Cn1c(O)c(C=Nc2ccc3c(c2)CCC3)c(=O)n(C)c1=O`, the inhibition is 31.3% (inactive).
The result for `CC(=NCC1CCCO1)c1c(O)n(-c2ccccc2)c(=O)[nH]c1=O` (stereo not given) reads 22.9% (inactive).
The figure for `CC[N+](CC)(CC)CCCCCCCCCC[N+](CC)(CC)CC` is 14.9% (inactive); for `CCCCCn1c(=O)c(C(=O)Nc2c(C)n(C)n(-c3ccccc3)c2=O)c(O)c2ccccc21` it is 1.4% (inactive).
The figure for `O=C(c1cc2nc(-c3ccccc3)cc(-c3ccccc3)n2n1)N1CCC2(CC1)OCCO2` is 94% (active); for `O=C(CSC1c2ccccc2-c2ccccc21)N/N=C/c1ccccc1` it is 25.3% (inactive); for `CSC1=NP(=S)(SC)N(C)c2nc3n(c21)CCC3` (stereo not given) it is 8.2% (inactive).
For the molecule `CC1=C(C(=O)Nc2ccccc2)SCCO1`, the inhibition is -3.1% (inactive).
The result for `CCC(=NCCCO)c1c(O)n(-c2ccc(OC)cc2)c(=O)[nH]c1=O` reads -9.4% (inactive).
The result for `COc1ccccc1CN1CCN(C(=O)Cc2ccccc2)CC1` reads 68.1% (active).
The figure for `CNP1(NC)=Nc2nn(-c3ccccc3)c(N)c2C(c2ccccc2)=N1` is -1.8% (inactive).
Take `Cc1ccc2c(c1)C1CN(C)CCC1N2C(=O)Cn1nnc(-c2ccccc2F)n1` (stereo not given): the inhibition was 8.3% (inactive).
The figure for `CC(=NCc1ccc2c(c1)OCO2)c1c(O)[nH]c(=O)[nH]c1=O` is -13.9% (inactive).
For the molecule `CCOC(=O)C1SC2(C(F)(F)C(F)F)CC1(O)c1c(c(OC)c3occc3c1OC)O2` (stereo not given), the inhibition is 92.1% (active).
The result for `COC(=O)CN1C(=O)C2(C(C(=O)OC)=C(N)Oc3ccccc32)C2=C1CC(C)(C)CC2=O` (stereo not given) reads 18.2% (inactive); that for `c1cncc(CNC2=NCCC2)c1`, -16.9% (inactive).
The result for `O=C(CN1CCCCC1)Nc1ccc(Br)cc1C(=O)c1ccccc1Cl` reads 10.3% (inactive).
The result for `Cc1ccc(N(C)C(=O)Oc2cccc3ccc(C)nc23)cc1` reads 55.4% (active); that for `CCN(CC)CCOC(=O)c1cc2cc(COC)ccc2o1`, -6.5% (inactive); that for `COC(=O)N(c1ccc(OC)cc1)P1(=S)OCCC(C)O1` (stereo not given), 21.5% (inactive).
For `CCN1c2nc3c(C)cccn3c(=O)c2CC2(C(=O)N(C)C(=O)N(C)C2=O)C1C` (stereo not given), the inhibition was -11.5% (inactive).
The result for `O=c1c2ccccc2nc(-c2ccc(Cl)cc2Cl)n1-c1ccncc1` reads 76.4% (active); that for `CCOC(=O)c1c(N)n(Cc2ccccc2)c2nc3ccccc3nc12`, -1% (inactive).
The figure for `COc1ccccc1-n1c(O)c(C=NC2CC2)c(=O)[nH]c1=O` is 42.1% (inactive); for `CCNc1nc2[nH]c(=O)c3c(c2s1)OC(N)=C(C#N)C3c1cccs1` (stereo not given) it is -19.6% (inactive); for `O=c1c2ccccc2nc(-c2ccco2)n1-c1ccc(Br)cn1` it is -3.5% (inactive).
The result for `CC(C)c1ccc(OCC(=O)N2CCN(C)CC2)c(Br)c1` reads 76% (active).
Regarding `CCOP(=S)(OCC)SCOC(=O)NCC(=O)OC`, the inhibition is 95.6% (active).
The result for `CCOC(=O)C1CN(C)CCC1=O` (stereo not given) reads -3.5% (inactive); that for `Fc1ccc(N2CCN(Cc3ccc4c(c3)OCO4)CC2)cc1`, 22.5% (inactive); that for `CC12CN3CC(C)(CN(C1)C3c1cccs1)C2` (stereo not given), 7.6% (inactive).
Regarding `CNC(=O)N(C)c1nnc(C(C)(C)C)s1`, the inhibition is -8.5% (inactive).
The figure for `CCOc1ccc(C2SCC(=O)Nc3c2c(C)nn3C2CCOC(C)(C)C2)cc1` (stereo not given) is 7% (inactive).
The figure for `CCC/C(=N\O)c1c[nH]c2ccccc12` is 72.6% (active); for `COc1ccc(S(=O)(=O)NCc2ccc(C(=O)N3CCC4(CC3)OCCO4)cc2)cc1` it is -0.4% (inactive); for `COC(=O)C(c1ccccc1)N1CCCCCC1` (stereo not given) it is 12.8% (inactive).
The result for `CC(=NC1CCN(Cc2ccccc2)CC1)c1c(O)n(C)c(=O)n(C)c1=O` reads 8.1% (inactive); that for `C=Cn1ccnc1P(=S)(c1cc(N(CC)CC)ns1)c1nccn1C=C`, 18.8% (inactive).
Regarding `CCc1nc2ccccc2c(=O)n1-c1cccc(OC)c1`, the inhibition was 33.5% (inactive).
The figure for `CCOC(=O)c1c(-c2ccccc2)oc2ccc(OC(=O)N(C)C)cc12` is 60.7% (active).
`COc1ccccc1N1CCN(C(CNC(=O)Oc2ccccc2)c2cccnc2)CC1` (stereo not given): the inhibition is 39.7% (inactive).
The figure for `Cc1ccc(Cn2nnnc2CN2CCC(n3nnc4ccccc43)CC2)cc1` is 87.4% (active); for `CCc1cccc2c(C#N)cn(CC(=O)N3CCOCC3)c12` it is 6.7% (inactive); for `COc1ccc(C2NCc3ccc4c(c3-n3cccc32)OCO4)cc1OC` (stereo not given) it is 77.5% (active).
The result for `CCOC(=O)C(O)(c1ccc(N)c(OC)c1)C(F)(F)F` (stereo not given) reads 20.4% (inactive); that for `C/C(CCc1c[nH]c2ccccc12)=N\O`, 12% (inactive); that for `CCCCn1c(O)c(C(CC)=NCc2ccco2)c(=O)[nH]c1=O`, 29.9% (inactive).
The figure for `O=C(C1CC(=O)N(C2CCCC2)C1)N1CCC2(CC1)OCCO2` (stereo not given) is 10.5% (inactive).
As to `COc1ccc(C(=O)C2CN(C)CC2C(=O)c2ccc(OC)cc2)cc1` (stereo not given), the inhibition is 8.9% (inactive).
The figure for `COc1cc(Cn2c(N)c(C(=O)NCc3ccco3)c3nc4ccccc4nc32)cc(OC)c1OC` is 93.2% (active).
The figure for `CC(=O)N1CN2CN(C(C)=O)CC(C(=O)c3ccc(Br)cc3)(C2)C1` is -5.5% (inactive).
The result for `NC(=O)Nc1cccc(C(F)(F)F)c1` reads 26.2% (inactive); that for `Cc1cccc(-n2c(C)nc3cc(C(=O)N4CCC5(CC4)OCCO5)ccc32)c1`, 6.6% (inactive).
In the case of `C=CCN1C(=O)C2(C(C(=O)OCC)=C(N)Oc3c2c(=O)oc2ccccc32)c2ccccc21` (stereo not given), the inhibition is 88.5% (active).
The figure for `CN(C)C(=O)NC(O)C(Cl)(Cl)Cl` (stereo not given) is 23.9% (inactive); for `CC(C)(C)c1ccc(CN2C(=O)CN=C(c3ccccc3)c3ccccc32)cc1` it is 16.5% (inactive); for `CCN(CC)C(=O)c1ccc(NC(=O)c2cc(-n3cnnc3)ccc2Cl)cc1` it is 11.1% (inactive).
For `Cc1cc(N2C(=O)C3CCCN3C2c2ccc(Cl)c(Cl)c2)no1` (stereo not given), the inhibition is 11.9% (inactive).
Turning to `OC(CNC1CCCCC1)c1ccccc1` (stereo not given), the inhibition is 58.5% (active).
The figure for `CN1CCN(Cc2ccc(OC(F)(F)F)cc2)CC1` is 20.2% (inactive); for `CCCCCCN=C(CC)c1c(O)n(CCCC)c(=O)[nH]c1=O` it is 73.6% (active).
In the case of `COc1ccc(-c2nc(CS(=O)CC(=O)N3CCC4(CC3)OCCO4)c(C)o2)cc1` (stereo not given), the inhibition is 13.3% (inactive).
The figure for `CCN1CCN(C(=O)Cc2coc3cc(C)cc(C)c23)CC1` is 89.1% (active).
The figure for `N#Cc1ccc(Cn2cc(C(=O)c3ccco3)c3ccccc32)cc1` is 9.2% (inactive).
The figure for `Cc1cc(C)cc(NC(=S)NC2CC3CCCC(C2)N3Cc2cccs2)c1` (stereo not given) is 22.1% (inactive).
For the molecule `CCCC(C)n1[nH]c(=O)c2c1NC(=O)CSC2c1ccc(OC)c(OC)c1` (stereo not given), the inhibition was 7.2% (inactive).
The result for `CCC(=NCc1ccco1)c1c(O)n(Cc2ccccc2)c(=O)[nH]c1=O` reads 49.6% (inactive).
For `C[N+]12CN3CN(CN(C3)C1)C2`, the inhibition was -6.5% (inactive).
The result for `O=C(c1cc(-c2ccncc2)nc2ccccc12)N1CCC2(CC1)OCCO2` reads 35.1% (inactive).
The figure for `CC(=O)c1ccc(OC(NC(=O)Cc2ccccc2)C(Cl)(Cl)Cl)cc1` (stereo not given) is 83.1% (active); for `CC(=O)NC(=O)NC(C)Cc1ccccc1` (stereo not given) it is -11.6% (inactive).
The figure for `O=C1/C(=C\c2ccc3c(c2)OCO3)N2CCC1CC2` is 40% (inactive); for `Cc1ccc(P(=S)(c2ccc(C)o2)N2CCOCC2)o1` it is 36.5% (inactive).
For the molecule `CN1CCN(Cc2ccccc2C(F)(F)F)CC1`, the inhibition is 7.9% (inactive).
Consider `COc1ccc(CCn2c(O)c(C=NCCCn3ccnc3)c(=O)[nH]c2=O)cc1OC`, for which the inhibition was 16.7% (inactive).
With `CCCCCn1c(=O)c(C(=O)NCc2ccccn2)c(O)c2ccccc21`, the inhibition is 26% (inactive).
For the molecule `CCN(CC)P(=O)(Oc1cccc(C)c1)N(CC)CC`, the inhibition is 78.8% (active).
The figure for `O=C(c1cc(S(=O)(=O)N2CCOCC2)ccc1F)N1CCC2(CC1)OCCO2` is -8% (inactive); for `COC(=O)C(O)(c1ccc(NC(=O)c2ccco2)c(OC)c1)C(F)(F)F` (stereo not given) it is 39% (inactive); for `Cn1c(O)c(C=NCCCC(=O)O)c(=O)n(C)c1=O` it is -13.4% (inactive).
For the molecule `c1ccc(C2NCc3ccccc3-n3cccc32)cc1` (stereo not given), the inhibition was 33% (inactive).
The figure for `Nc1ccc(C(=O)N/N=C2/CN3CCC2CC3)cc1` is 15.9% (inactive).
The result for `CCOc1ccc(CN(CCCl)CCCl)cc1C(=O)OC` reads 63.9% (active); that for `CCOC(=O)C(O)(c1ccc(NC(=O)c2ccco2)c(OC)c1)C(F)(F)F` (stereo not given), 25.1% (inactive); that for `O=C(COc1ccc2ccccc2c1)N1CCN(Cc2ccncc2)CC1`, 90.1% (active).
For `CC(=O)c1c(O)n(C2CCCCCC2)c(=O)[nH]c1=O`, the inhibition is 27% (inactive).
The figure for `N[C@@H](Cc1c[nH]c2ccccc12)c1nnc(SCc2c(F)cccc2Cl)o1` is 74.1% (active); for `CC(=C1C(=O)c2ccccc2C1=O)N1CCN(CCN=Cc2c(O)n(C)c(=O)n(C)c2=O)CC1` it is 24.7% (inactive); for `Cc1nc2nc(C)c(CCC(=O)N3CCC4(CC3)OCCO4)c(C)n2n1` it is 0% (inactive).
Consider `CN1CCN(C(=O)COc2ccc(C(C)(C)C)cc2Br)CC1`, for which the inhibition was 66.5% (active).
The figure for `Cc1cccc(N2C(=O)NC(=O)/C(=C\c3cnn(-c4ccccc4)c3)C2=O)c1` is -9.4% (inactive); for `Cn1c(C(=O)N2CCC(C(=O)N3CCC4(CC3)OCCO4)CC2)cc2sccc21` it is 7.5% (inactive).

The values are drawn from PubChem BioAssay AID778 (Sanford-Burnham Center for Chemical Genomics, 2007).
